High-throughput results deposited in PubChem by The Scripps Research Institute Molecular Screening Center.
DAX1 inh-1 – DAX1 (NR0B1) inhibitors on StAR promoter, primary screen, cell-based, luminescence, SF-1 (NR5A1), full-length DAX-1 | HEK293T StAR-luciferase reporter, SF-1/DAX-1 repression relief | AID 652010, 2013 | hit rate 1.1% among 370,000 | inhibition, % at 6.8 µM;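 active = inhibition above the mean over all tested compounds plus 3 SD, cut at about 3.6% in these data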;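 note: higher inhibition means more luminescence from relief of DAX-1 repression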
hcDAF-12 act – H. contortus DAF-12 nuclear receptor activators, primary screen, cell-based, luminescence, HEK293, lit1-tk-luc reporter | HEK293 hcDAF-12 lit1-tk-luc reporter; 0% DMSO, 100% Δ7-dafachronic acid | activation, % at 6.8 µM | hit rate 1.4% among 370,000;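 active = activation above the mean of all tested compounds plus 3 SD, cut at about 5.5% in these data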
ssDAF12 agonist – S. stercoralis DAF-12 nuclear receptor activators, primary screen, cell-based, luminescence, HEK293, GRIP1 co-expression, lit1-tk-luc; Nuclear hormone receptor DAF-12 (Strongyloides stercoralis); HEK293 ssDAF-12/GRIP1 lit1-tk-luc reporter; % of 3 µM dafachronic acid response; activation, % at 6.8 µM; hit rate 1% among 370,000; AID 652126, 2013;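 active = activation above the mean over all tested compounds plus 3 SD, cut at about 0.9% in these data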
hgDAF-12 ag – H. glycines DAF-12 receptor agonists, primary screen, cell-based, luminescence, HEK293, GAL4 fusion, UAS-luciferase; Nuclear hormone receptor DAF-12 (Heterodera glycines), GAL4 fusion; HEK293 GAL4-hgDAF12 UAS-luciferase reporter, agonist luminescence; normalized to butyrate control; activation, % at 6.8 µM; hit rate 1.8% among 370,000;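 active = activation above a cutoff set at the mean of all screened compounds plus 3 SD, cut at about 10% in these data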
SMARCA2 activ – SMARCA2 (BRM) function activators, primary screen, cell-based, luminescence, high throughput. MG213 cells, MMTV-luciferase reporter, dexamethasone, overnight. activation, % at 9.1 µM. hit rate 1% among 370,000. AID 652017, 2013; in the data active = activation above about 7.8%
DAX1 inh-2 – DAX1 (NR0B1) inhibitors, primary screen, cell-based, HEK293, Gal4-DAX1, luciferase luminescence; Nuclear receptor subfamily 0 group B member 1 (Homo sapiens), P51843; HEK293 Gal4-DAX1 luciferase reporter; inhibition, % at 6.75 µM; hit rate 0.99% among 340,000;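 active = inhibition above the mean over all tested compounds plus 3 SD, cut at about 4.2% in these data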;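 note: inhibition shows as a rise in luminescence from relieved DAX1 repression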
Target sequence (P51843 207-470 limits assumed): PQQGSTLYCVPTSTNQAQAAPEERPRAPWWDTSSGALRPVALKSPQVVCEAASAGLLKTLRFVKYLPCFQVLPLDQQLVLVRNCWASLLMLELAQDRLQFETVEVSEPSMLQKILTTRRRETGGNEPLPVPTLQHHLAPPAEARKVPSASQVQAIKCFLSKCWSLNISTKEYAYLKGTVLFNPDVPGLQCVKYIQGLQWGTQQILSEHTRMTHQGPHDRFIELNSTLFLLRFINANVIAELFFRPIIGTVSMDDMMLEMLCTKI
SMARCA2 act conf – SMARCA2 (BRM) function activators, confirmation, cell-based, luminescence, triplicate | shares compounds with SMARCA2 activ | MG213 cells, MMTV-luciferase with dexamethasone, overnight; MG213 cells expressing E1A, Rb sequestered; DMSO wells 0%, reference activator 100% | activation, % at 9.1 µM | hit rate 30% among 3,500 | AID 652260, 2013;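 active = activation above its plate's cutoff, the mean activation of tested wells plus 3 SD, cut at about 7.9% in these data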
VP16 Luc act – GAL4-VP16 luciferase reporter activation, counter-screen for SMARCA2 (BRM) activator project, cell-based, pG5luc, luminescence, high throughput | activation, % at 9.1 µM | HEK293 GAL4-VP16 pG5luc reporter; scaled: DMSO wells 0%, SAHA wells 100% | hit rate 41% among 3,500 | AID 686939, 2013 | shares compounds with SMARCA2 activ;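 active = activation above the solvent-only control well mean plus 3 SD, averaged across control plates, cut at about 5.2% in these data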
Of the large screens only hits and unclear results are named; the others gave an inactive call (follow-up assays come after a bar, where shown). A selection: hits, their analogues and other compounds. The true share with any hit is near 4.8%.

CCN1CCN(S(=O)(=O)c2cccc([N+](=O)[O-])c2)CC1	none
Cc1ccc(S(=O)(=O)Nc2cccc(C(=O)NC3CCN(Cc4ccccc4)CC3)c2)cc1F	none
CC1(C)C(=O)Nc2ccccc2N1C(=O)Cn1ncc(Cl)c(Cl)c1=O	SMARCA2 activ 19 | SMARCA2 act conf 23 | VP16 Luc act inactive
C/C(Nc1cccc(F)c1)=C(/C#N)C(N)=O	SMARCA2 activ 8.3 | SMARCA2 act conf inactive | VP16 Luc act inactive
CCOc1ccc(C(=O)NCC(C)CN(C)C)cc1OCC (stereo unspecified)	SMARCA2 activ 9.4 | SMARCA2 act conf inactive | VP16 Luc act inactive
Cc1cc(C)cc(OCC(=O)Nc2cccc(-c3nc4ncccc4o3)c2)c1	SMARCA2 activ 8.6 | SMARCA2 act conf inactive | VP16 Luc act inactive
COc1ccc(Nc2cc(C(=O)NCCCN3CCOCC3)c3ccccc3n2)cc1OC	SMARCA2 activ 9.8 | SMARCA2 act conf inactive | VP16 Luc act inactive
O=C(CCCc1ccccn1)c1ccc(-c2ccccc2)cc1	ssDAF12 agonist 0.9, SMARCA2 activ 8.6 | SMARCA2 act conf inactive | VP16 Luc act 6.4
Cc1c(C(=O)Nc2ccc(Cl)cc2)c2ccccn2c1C(=O)c1ccc(F)cc1	none
COc1ccc(C(CNC(=O)c2ccc(-c3ccccc3Cl)o2)N2CCCC2)cc1 (stereo unspecified)	none
Cc1ccccc1CSc1nnc(-c2ccncc2)o1	none
CCS(=O)(=O)N1CCC(C(=O)Nc2cc([N+](=O)[O-])ccc2C)CC1	none
Cc1ccc(NC(=O)c2ncc(Cl)c(Cl)c2Cl)cc1C	hcDAF-12 act 5.9, SMARCA2 activ 8.2 | SMARCA2 act conf inactive | VP16 Luc act 9.5
COc1ccc(/C=N/NC(=O)CN(C2=NS(=O)(=O)c3ccccc32)c2ccccc2)cc1OC	SMARCA2 activ 8.1 | SMARCA2 act conf inactive | VP16 Luc act inactive
COc1ccc(-n2cc(C(=O)c3ccc4ccccc4c3O)cn2)cc1	none
COCCCNC(=O)C[C@H]1C[C@H](C(=O)N2CCOCC2)[C@@]2(CCC3CCCC3)c3[nH]c4ccc(Cl)cc4c3CCN2C1=O	SMARCA2 activ 10 | SMARCA2 act conf inactive | VP16 Luc act inactive
CN(C)CCCNc1cc(C(C)(C)C)nc2c(-c3ccc(Cl)cc3)cnn12	none
COc1ccc(-c2csc(N(C)C(=O)c3ccco3)n2)cc1	SMARCA2 activ 8.0 | SMARCA2 act conf inactive | VP16 Luc act 7.9
O=C(/C=C/c1ccc(O)cc1)c1ccc(O)cc1O	SMARCA2 activ 8.1 | SMARCA2 act conf 11 | VP16 Luc act inactive
Cc1cc(=O)oc2cc(OCCc3ccccc3)ccc12	SMARCA2 activ 8.6 | SMARCA2 act conf 8.7 | VP16 Luc act 20.5
Cc1ccc(-c2ccc(CCC(=O)O)n2NC(N)=S)cc1	SMARCA2 activ 8.4 | SMARCA2 act conf inactive | VP16 Luc act inactive
Cc1ccc(S(C)(=O)=NC(=O)NC(=O)c2c(F)cccc2Cl)cc1 (stereo unspecified)	none
Cc1ccc(-c2noc(CCC(=O)NC3CCCc4ccccc43)n2)cc1 (stereo unspecified)	none
